# Bioassay records deposited in PubChem BioAssay by several laboratories.
# COUP-TFII inh – inhibitors of human COUP-TFII (NR2F2); HEK293T NGFI-A luciferase reporter, luminescence; P24468; 0.7% of 370,000 active; AID 686940; inhibition, % at 8.6 µM;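 active = inhibition above a per-plate cutoff, mean inhibition of test wells between control levels plus 3 SD, cut at about 38% in these data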;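 also: cells cotransfected with COUP-TFII expression vector driving the NGFI-A reporter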
# FXN GAA850 act – increases GAA850 frataxin promoter reporter activity | HEK293 lucGAA850 FXN promoter luciferase reporter, 24 h; percent of 10 µM SAHA response | activation, % at 6 µM | 0.56% of 360,000 active;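 active = activation above the average of all compounds screened plus 3 SD, cutoff fixed separately per campaign, cut at about 7.5% in these data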
# SMARCA2 act – activators of SMARCA2 function; AID 652017; 1% of 370,000 active; activation, % at 9.1 µM; MG213 cells, MMTV-luciferase reporter, dexamethasone, overnight; in the data active = activation above about 7.8%
# H9c2 protect – protects H9c2 cardiomyocytes from peroxide injury | 0.63% of 360,000 active | protection from H2O2 cell death, % at 20 µM | H2O2 injury protection, ATPLite, 2 h | AID 588492;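 active = compounds giving at least 50% protection of heart cells from peroxide-induced death in the single-dose screen, raw or plate-pattern-corrected value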
# GalR3 antagonist – blocks the human galanin receptor 3. O60755. HEK293 GalR3-CNG cAMP membrane potential fluorescence; galR3 body fused to GalR1 C-terminus. inhibition, % at 3 µM. 0.44% of 360,000 active;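 active = inhibition above the screen-wide average plus 3 SD, cut at about 13% in these data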;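 also: forskolin and galanin both at EC90 stimulate the cells; cAMP rise reported by CNG channel membrane potential dye signal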
# Target sequence (O60755 1-299 limits assumed): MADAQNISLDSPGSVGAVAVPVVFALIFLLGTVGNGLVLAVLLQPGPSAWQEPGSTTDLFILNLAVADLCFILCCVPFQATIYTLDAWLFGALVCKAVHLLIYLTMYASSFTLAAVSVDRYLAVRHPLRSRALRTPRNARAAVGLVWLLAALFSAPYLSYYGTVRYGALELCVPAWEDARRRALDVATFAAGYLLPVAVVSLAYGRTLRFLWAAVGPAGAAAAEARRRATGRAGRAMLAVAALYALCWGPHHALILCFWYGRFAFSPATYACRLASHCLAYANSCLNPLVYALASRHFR
# Gli-Sufu block – antagonists of Gli-Sufu signaling. 0.74% of 340,000 active. inhibition, % at 5 µM. Sufu-KO-LIGHT fibroblasts, Gli luciferase reporter luminescence;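 active = inhibition above about 55%, limit read from the data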
# GalR3 conf – confirmation of human galanin receptor 3 antagonists | inhibition, % at 3 µM | AID 652245 | 59% of 1,600 active | shares compounds with GalR3 antagonist | HEK293 GalR3 CNG cAMP biosensor, membrane potential fluorescence; galR3 fused to GalR1 carboxy tail; challenged with forskolin and galanin at EC90;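 active = inhibition above the primary screen's cutoff, the mean inhibition of all screened compounds plus 3 SD, cut at about 13% in these data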
# HEK-CNG parental – acts as nonspecific agonist in parental HEK-CNG cells; shares compounds with GalR3 antagonist; HEK293-CNG parental cells, cAMP membrane potential fluorescence; normalised: DMSO wells 0%, forskolin wells 100%; activation, % at 3 µM; 10% of 1,600 active; in the data active = activation above about 1.3%
# Gal4-VP16 ctr – counter-screen for COUP-TFII antagonists: inhibitors of VP16. shares compounds with COUP-TFII inh. HEK293 Gal4-VP16 luciferase reporter, luminescence. inhibition, % at 8.5 µM. 25% of 2,500 active. AID 687007; in the data active = inhibition above about 13%
# NR2F2 inh conf – confirmation of human COUP-TFII (NR2F2) inhibitors. HEK293 NGFI-A luciferase reporter, luminescence. shares compounds with COUP-TFII inh. 45% of 2,500 active. inhibition, % at 8.5 µM;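 active = mean inhibition over three repeats above a set limit taken from the earlier primary screen, cut at about 38% in these data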
# A number is an active result; – = inactive; · = no result given. The list is not random: actives were taken first. Their share in the collection is about 3.4%.
SMILES,COUP-TFII inh,FXN GAA850 act,SMARCA2 act,H9c2 protect,GalR3 antagonist,Gli-Sufu block,GalR3 conf,HEK-CNG parental,Gal4-VP16 ctr,NR2F2 inh conf
Cn1c(CN2CCCCC2)nc2cc(NC(=O)c3cccc(Br)c3)ccc21,49,–,–,–,18,–,38,–,–,–
COCCNc1nc2cc(-c3cccc(C(F)(F)F)c3)sc2c(=O)n1C,–,–,–,–,–,·,·,·,·,·
O=C(NC1CCN(Cc2ccccc2)CC1)c1cccc(S(=O)(=O)Nc2ccc(F)cc2)c1,55,–,–,–,17,–,54,–,–,–
CSc1ccc(CN2CCN(C(=O)c3ccc([N+](=O)[O-])cc3)CC2)cc1,71,–,–,–,102,–,106,–,–,44
COc1ccc(CC(=O)Nc2cccc(S(=O)(=O)N3CCCC3)c2)cc1OC,62,–,–,–,85,–,28,–,–,45
CNc1ccc(/C=C/C(=O)c2ccc(C)cc2)cc1[N+](=O)[O-],–,–,–,–,–,–,·,·,·,·
COCCN(C(=O)COC(=O)CCSc1ccc(F)cc1)c1c(N)n(Cc2ccccc2)c(=O)[nH]c1=O,–,–,–,–,–,–,·,·,·,·
COC(=O)c1ccc(N2CCN(CC(=O)c3ccc(-c4ccccc4)cc3)CC2)c([N+](=O)[O-])c1,–,–,–,–,·,–,–,–,·,·
COc1cc(CSc2nc(-c3ccccc3)cc(=O)[nH]2)cc(OC)c1,·,–,·,–,·,–,·,·,·,·
Cc1cccc(C)c1NC(=O)N1CCN(c2nc3ccccc3s2)CC1,48,–,–,–,39,–,–,–,–,–
Cc1nn(CCCC(=O)Nc2cc(Oc3ccccc3)cc([N+](=O)[O-])c2)c(C)c1[N+](=O)[O-],–,–,–,–,–,–,·,·,·,·
CCCCn1nnnc1C(c1ccccc1)N1CCN(c2cccc(C(F)(F)F)n2)CC1 (centres undefined),–,·,–,·,–,·,·,·,·,·
COC(=O)[C@]12CCCCC=C1N(Cc1cccc3ccccc13)C(=O)[C@H](CC(=O)NCc1ccc(OC)c(OC)c1)C2,97,·,–,·,14,·,76,–,–,58
COC(=O)C1=C(C(=O)OC)[C@]2([C@@H]3CCCCN[C@@H](Cc4ccccc4)C(=O)N3Cc3ccccc3)C=C[C@H]1O2,–,–,–,–,–,–,·,·,·,·
Cc1cccc(Cl)c1NC(=O)N1CCCN(c2nc3ccc(Cl)cc3s2)CC1,49,–,–,–,82,–,103,–,–,41
CC(=O)Nc1ccccc1OCC(=O)c1cc(C)n(Cc2cccs2)c1C,73,–,–,–,83,79,98,–,–,81
NS(=O)(=O)c1ccc(NC(=S)N2CCN(c3ccc(Cl)c(Cl)c3)CC2)cc1,38,–,–,–,21,59,37,–,13,–
CC1CCc2nc(/C(C#N)=C/c3cccnc3)sc2C1 (centres undefined),–,–,–,–,–,–,·,·,·,·
C=CCN(c1ccccc1)S(=O)(=O)c1cccc(C(=O)NC2CCN(Cc3ccccc3)CC2)c1,58,–,–,–,89,–,62,1.4,–,44
CCN1/C(=C/c2ccc3cccc(C)c3[n+]2CC)Sc2ccccc21,74,–,–,–,49,88,45,10,19,66
Cc1cc(-n2c(C)cc(C(=O)CSc3ncnc4ccccc34)c2C)no1,54,–,–,–,91,73,–,–,–,60
COc1ccccc1-c1cc(C(F)(F)F)nc(S(=O)(=O)CCCC(=O)O)n1,–,–,–,–,–,–,·,·,·,·
CCOC(=O)[C@H]1[C@H]2COc3ccc(Cl)cc3[C@@H]2N2C(=O)c3cc(F)c(F)cc3NC(=O)[C@@]12C,–,–,–,–,–,–,·,·,·,·
O=C(CSC1=NCCS1)Nc1ccnc2ccccc12,41,–,–,–,99,–,109,–,–,51
COCCCNc1ccn2nc(-c3ccc(Cl)cc3)cc2n1,–,–,–,–,–,·,·,·,·,·
SMILES,COUP-TFII inh,FXN GAA850 act,SMARCA2 act,H9c2 protect,GalR3 antagonist,Gli-Sufu block,GalR3 conf,HEK-CNG parental,Gal4-VP16 ctr,NR2F2 inh conf
O=C1NC[C@H](CCCCN2CCN(CCc3ccccc3)C(=O)C2=O)N(CCC2CCCCC2)C1=O,–,·,–,·,–,·,·,·,·,·
CCOC(=O)c1ccc(S(=O)(=O)N2CCC(C(=O)N3CCN(c4ccccc4OC)CC3)CC2)cc1,–,–,–,–,–,–,·,·,·,·
COC(=O)[C@]12C[C@H](CC(=O)N3CCN(C(=O)C4CC4)CC3)C(=O)N(Cc3ccco3)C1=C[C@H](COCc1ccccc1)O[C@@H]2C,–,·,–,·,·,·,·,·,·,·
CCc1ccc(CN2CCN(C(=O)c3cccc(OC)c3OC)CC2)cc1,54,–,–,–,98,–,101,–,–,40
Clc1cccc(C[n+]2cc(-c3ccccc3)n3c2CCC3)c1,–,–,–,–,–,–,·,·,·,·
Cc1ccc(S(=O)(=O)N2c3ccccc3C[C@H]2CC=C(c2ccccc2)c2ccccc2)cc1,–,·,·,·,·,·,·,·,·,·
COc1ccc(CC(=O)Nc2cccc(S(=O)(=O)N3CCOCC3)c2)cc1OC,47,–,–,–,41,–,18,–,–,–
COc1cccc(CNC(=O)CCC2CCCN(C(=O)c3csc(C(C)C)n3)C2)c1 (centres undefined),–,–,–,–,–,–,·,·,·,·
CN(C)c1ccc(C=c2c3ccccc3n3c2c2c([n+]3C)CCCC2)cc1,88,–,–,–,81,89,89,–,28,82
Cc1cc(C)nc(/N=C(\N)Nc2ccc(OCCC(C)C)cc2)n1,58,–,–,–,45,–,30,6.2,18,38
CC(=O)NC(Cc1ccc2c(c1)OCO2)C(=O)N1CCCN(C(C)=O)CC1 (centres undefined),–,·,–,·,·,·,·,·,·,·
CCCN(CC(=O)Nc1ccccc1C)C(=O)c1ccc(N2CCCCCC2)c([N+](=O)[O-])c1,–,–,–,–,–,–,·,·,·,·
Cc1c(-c2ccc(Cl)cc2Cl)nc2ccccc2c1C(=O)NCCN1CCOCC1,–,–,–,–,–,–,·,·,·,·
COC(=O)[C@]12C[C@H](CC(=O)NCc3ccc(C)o3)C(=O)N(CCc3ccc(OC)c(OC)c3)C1=C[C@H](C(C)(C)C)O[C@@H]2C,–,·,–,·,·,·,·,·,·,·
COC(=O)c1c(NC(=O)Cc2ccc(OC)c(S(=O)(=O)N3CCOCC3)c2)sc(C)c1C,–,–,–,–,–,–,·,·,·,·
